The values that follow come from PubChem BioAssay (NCI).

About 83,000 compounds went through this panel and 20% of them were active in at least one assay; those are over-represented in the sample as a whole.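 Each cell line was grown in a 96-well plate and treated with one concentration of compound for 48 hours. Values below 10 were considered active.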 Values without a mark were called inactive. Active and inactive are the calls of the source.

This assay relates to HL-60(TB) leukemia. In words: NCI-60 one-dose screen, 48 h (100 = growth as untreated, 0 = no growth, -100 = all killed). The conditions noted are these: 10 µM unless noted.
For the compound `O=C1C=CN2C(=O)CC=CC2[C@@H]1O` (some centres undefined), the growth is 98.1%.

As to `N#Cc1c(-c2ccc(Cl)cc2)csc1NC(=O)Nc1cccc(C(F)(F)F)c1`, the growth is -13% (active). On to `CC(C)(C)n1cc(-c2ccnc(NCCCNS(=O)(=O)c3ccc(F)cc3)c2)c(-c2cccc(O)c2)n1`, for which the growth is 39.9%. In the case of `Cc1[nH]ccc2cc3nc4ccccc4c3cc12`, the growth was 16.4%. On to `O=C(C(=O)c1cc(Br)ccc1O)c1cc(Br)ccc1O`, for which the growth is 27.4%. As for `Cc1cc(SC#N)cc(C(C)(C)C)c1O`, the figure is 74.3%; as for `CC(C)C(C)(C)c1ccc(O)cc1`, 104%; as for `CCOC(=O)c1c(NC(=O)c2ccc(OC)cc2)sc2c(CN(C)C)c(O)ccc12`, 1.3% (active). As for `COc1ccc2c(c1)O/C(=C\c1cccc(OCC(=O)Nc3nc4ccccc4s3)c1)C2=O`, the figure is 40.7%; as for `COc1ccc(-c2nn(-c3ccc(NC(=O)Nc4ccc(Cl)c(Cl)c4)cc3)cc2-c2ccncc2)cc1Cl`, 5.24% (active); as for `CC(C)(C)OC(=O)N1Cc2cc3ccccc3nc2C1CO` (centres undefined), 92.8%. As for `COc1ccc(C(=O)/C=C/c2c(Cl)c3c(c(OC)c2Cl)OCC(=O)N3)cc1`, the figure is 13.8%; as for `COC(=O)c1cnc2c(c1)Oc1ccc(Cl)cc1-c1cc(C)nn1-2`, 95.9%; as for `COc1cccc(NC(=O)NCCNc2nccc(-c3c(-c4ccc(F)cc4)nc4sccn34)n2)c1`, 92.7%. In the case of `CN(C)c1ccc(-c2ccc(-c3ccc(C(=N)N)cc3)s2)cc1`, the growth is 14.4%.

For the compound `COc1cc(-c2cc(-c3nc4cc(Cl)c(Cl)cc4[nH]3)[nH]n2)cc(OC)c1OC`, the growth was 14.2%. As for `CCOP(=O)(NC(c1ccccc1)c1ccccc1)OCC`, the figure is 101%.

Consider `O=C(Nn1c(NCC(=O)N2c3ccccc3Sc3ccccc32)nnc1-c1ccc(O)cc1)c1ccccc1`, for which the growth was 98.6%.

As to `O=c1c2c(c(=O)n1O)c1c3ccc[nH]c3nc1c1nc3[nH]cccc3c12`, the growth is 81%. As for `C=CCNc1ccccc1`, the figure is 125%; as for `C=C(C)[C@@H]1CC[C@]2(C(=O)NCCCN(CCC#N)CCC#N)CC[C@]3(C)[C@H](CC[C@@H]4[C@@]5(C)CCC(=O)C(C)(C)[C@@H]5CC[C@]43C)[C@@H]12`, 100%; as for `O=C([O][Sn]([O]C(=O)c1ccccn1)([c]1ccccc1)[c]1ccccc1)c1ccccn1`, 68.5%. As for `CCOC(=O)c1cc(-c2ccccc2)nc(N)n1`, the figure is 101%; as for `CCCc1nc(C(C)(C)O)c(C(=O)O)n1Cc1ccc(-c2ccccc2-c2nn[nH]n2)cc1`, 107%.
